Here are results for 15 molecules from PubChem BioAssay AID1491 (National Center for Advancing Translational Sciences (NCATS), 2009).

Values joined by “and” are separate entries in the source; they are usually repeats but may differ in a detail not shown here. Identical values can stand only once. Records with an inconclusive call do not appear. A call without a number means that no potency is given here. Active and inactive are the calls of the source. Calls come from the whole dose curve; as a rule, active = well fitted inhibition curve with a large enough effect in the main read-out, with a control signal flat; inconclusive = small, poorly fitted or top-dose-only effect, or a change in a side signal; inactive = flat fitted curve, though single readings scatter.
Potency is the fitted concentration of half-maximal effect.

Neuropeptide S receptor (Homo sapiens), sequence (Q6W5P4 whole entry, looked up): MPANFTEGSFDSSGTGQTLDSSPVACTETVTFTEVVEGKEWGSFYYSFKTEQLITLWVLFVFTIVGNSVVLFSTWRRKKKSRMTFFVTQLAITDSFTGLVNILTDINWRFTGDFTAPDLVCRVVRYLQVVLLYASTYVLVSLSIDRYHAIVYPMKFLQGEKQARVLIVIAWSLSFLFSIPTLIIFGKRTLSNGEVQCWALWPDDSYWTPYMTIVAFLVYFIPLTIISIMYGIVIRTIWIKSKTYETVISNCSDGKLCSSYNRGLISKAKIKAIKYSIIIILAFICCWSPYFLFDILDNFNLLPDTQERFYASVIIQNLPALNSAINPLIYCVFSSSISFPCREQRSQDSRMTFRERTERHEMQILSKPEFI

In this test the target is Neuropeptide S receptor (Homo sapiens) (UniProt Q6W5P4). The test is described as follows: Confirmation Concentration-Response Assay for Antagonists of the Neuropeptide S Receptor: cAMP Signal Transduction. Conditions: CHO-NPSR cells, cAMP TR-FRET, antagonist mode; series mostly up to 22.3 µM. An outline of the steps:
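LANCE TR-FRET cAMP read-out: 665/620 nm emission ratio, with the 620 nm donor channel also reported, after 2 h RT detection. Stably transfected CHO-NPSR cells got compound titrations and 100 nM NPS in stimulation reagent for 60 min at 37C. IC50 came from Hill fits.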
(In general: Time-resolved FRET reads energy transfer from a long-lived donor to a nearby acceptor.)
`CCOC(=O)C1CCCN(c2ncnc3c2oc2ccccc23)C1` (stereo not given): the Potency is 50.1 µM (active) and 12.6 µM (active).
Take `COc1ccc(N2C3=C(CC4=C2CC(C)(C)CC4=O)C(=O)CC(C)(C)C3)cc1`: the Potency entry was “inactive”.
In the case of `COc1ccc(/C=C2\CCCC3C2=NN(C(=O)c2ccco2)C3c2ccc(OC)c(OC)c2)cc1OC` (stereo not given), the Potency entry was “inactive”.
On to `N=c1c2c(ncn1-c1ccccc1)Oc1ccc3ccccc3c1C2c1ccc2c(c1)CCO2` (stereo not given), for which the Potency was 1.12 µM (active).
Take `C=C1C(=O)C=C2CN(C(=O)c3ccccc3)[C@@](Cc3ccc(F)cc3)(C(=O)OC)[C@@H]12`: the Potency was 3.98 µM (active).
For `Cc1ccc(/C=C2\SC(=S)N(CC(=O)Nc3ncc(Cc4ccccc4Cl)s3)C2=O)cc1`, the Potency entry was “inactive”.
For `N#Cc1c(-c2ccccc2)c(-c2ccccc2)nn(CC(=O)NNC(=O)Nc2ccc(Cl)c(Cl)c2)c1=O`, the Potency result is “inactive”.
Under `CN(C)c1ccc(N2CN=C3SCC(=O)N3C2)cc1` stands “inactive”.
As to `O=C(Nc1nccs1)C1CCCN1S(=O)(=O)c1ccc(Cl)cc1` (stereo not given), the Potency entry is “inactive”.
On to `COc1ccc(O)c(/C=N/Nc2nc(Nc3ccccc3)nc(-n3nc(C)cc3C)n2)c1`, for which the Potency result was “inactive”.
As to `O=C(c1ccccc1-c1nc2ccccc2[nH]1)N1CCCCC1`, the Potency entry was “inactive”.
Under `O=[N+]([O-])c1cc2c(cc1/C=N/n1c(-c3ccccc3)n[nH]c1=S)OCO2` stands “inactive”; under `CS(=O)(=O)c1nc(-c2ccccc2)cc(C(F)(F)F)n1`, 7.94 µM (active); under `O=C(N1CCOCC1)C1(c2ccc(Cl)cc2)CCCC1`, “inactive”.
For the molecule `Cc1cc(C)n(-c2nc(NC(C)C)nc(NC(C)C)n2)n1`, the Potency entry is “inactive”.
